DAX1 inh-1: DAX1 (NR0B1) inhibitors, primary screen, cell-based, HEK293, Gal4-DAX1, luciferase luminescence; 0.99% of 340,000 active; HEK293 Gal4-DAX1 luciferase reporter; AID 504766, 2011; inhibition, % at 6.75 µM;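 active = inhibition above the mean over all tested compounds plus 3 SD, cut at about 4.2% in these data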;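 note: 0% = DAX1-transfected cells with DMSO and 100% = empty-vector control cells with DMSO; inhibition shows as a rise in luminescence from relieved DAX1 repression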
Target sequence (P51843 207-470 limits assumed): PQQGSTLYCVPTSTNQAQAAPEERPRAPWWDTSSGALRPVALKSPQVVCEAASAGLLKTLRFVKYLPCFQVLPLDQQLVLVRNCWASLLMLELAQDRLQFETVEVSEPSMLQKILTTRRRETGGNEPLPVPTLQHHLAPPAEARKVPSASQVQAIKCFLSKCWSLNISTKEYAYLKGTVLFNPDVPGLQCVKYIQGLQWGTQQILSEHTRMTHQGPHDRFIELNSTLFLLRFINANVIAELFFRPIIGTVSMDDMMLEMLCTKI
hgDAF12 agonist: H. glycines DAF-12 receptor agonists, primary screen, cell-based, luminescence, HEK293, GAL4 fusion, UAS-luciferase | Nuclear hormone receptor DAF-12 (Heterodera glycines), GAL4 fusion | HEK293 GAL4-hgDAF12 UAS-luciferase reporter, agonist luminescence; normalized to butyrate control | activation, % at 6.8 µM | 1.8% of 370,000 active | AID 687014, 2013;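 active = activation above a cutoff set at the mean of all screened compounds plus 3 SD, cut at about 10% in these data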;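 note: 0% = DMSO wells and 100% = sodium butyrate wells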
DAX1 inh-2: DAX1 (NR0B1) inhibitors on StAR promoter, primary screen, cell-based, luminescence, SF-1 (NR5A1), full-length DAX-1; HEK293T StAR-luciferase reporter, SF-1/DAX-1 repression relief; inhibition, % at 6.8 µM; 1.1% of 370,000 active; AID 652010, 2013;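 active = inhibition above the mean over all tested compounds plus 3 SD, cut at about 3.6% in these data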;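 note: 0% = DAX-1 cells with DMSO and 100% = cells lacking DAX-1 with DMSO; higher inhibition means more luminescence from relief of DAX-1 repression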
hcDAF-12 act: H. contortus DAF-12 nuclear receptor activators, primary screen, cell-based, luminescence, HEK293, lit1-tk-luc reporter; HEK293 hcDAF-12 lit1-tk-luc reporter; 0% DMSO, 100% Δ7-dafachronic acid; activation, % at 6.8 µM; 1.4% of 370,000 active; AID 652067, 2013;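 active = activation above the mean of all tested compounds plus 3 SD, cut at about 5.5% in these data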;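 note: 100% = response to 3 µM Δ7-dafachronic acid high control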
ssDAF-12 act: S. stercoralis DAF-12 nuclear receptor activators, primary screen, cell-based, luminescence, HEK293, GRIP1 co-expression, lit1-tk-luc; activation, % at 6.8 µM; AID 652126, 2013; Nuclear hormone receptor DAF-12 (Strongyloides stercoralis); 1% of 370,000 active; HEK293 ssDAF-12/GRIP1 lit1-tk-luc reporter; % of 3 µM dafachronic acid response;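 active = activation above the mean over all tested compounds plus 3 SD, cut at about 0.9% in these data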;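 note: 0% = DMSO-only wells and 100% = 3 µM delta7-dafachronic acid wells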
Starred values were filed as active, the others as inactive; · = not tested or not shown. A selection: hits, their analogues and other compounds. The true share with any hit is near 4.1%.

SMILES | DAX1 inh-1 | hgDAF12 agonist | DAX1 inh-2 | hcDAF-12 act | ssDAF-12 act
Cc1cc(Cl)ccc1OCC(=O)NNC(=O)c1cccs1 | 0 | 2 | -1 | -2 | -1
O=c1c2cc3cccnc3nc2ncn1CCc1c[nH]c2ccccc12 | · | -3 | -3 | -2 | -1
Nn1c(SCc2ccccc2)nc2ccccc21 | 1 | 12* | 1 | 2 | 0
COc1ccc(NC(=O)c2ccc3c(c2)n(C)c(=O)n3C)cc1 | 6.4* | 0 | 0 | -2 | -2
CC(=O)c1c(C)[nH]c(C(=O)Nc2ccccc2C)c1C | · | 3 | · | 5 | -1
Cc1ccc2cc3cc(C(=O)NC4CC4)oc3nc2c1 | 0 | 4 | 3 | -1 | -1
COc1ccc(-c2cc(C(=O)NC(C)C)no2)cc1 | 1 | 10* | 2 | 4 | -1
CCn1c2ccccc2c2cc(C=Nn3c(-c4ccccn4)n[nH]c3=S)ccc21 | · | -3 | -4 | -1 | -2
C/C(=C\C(=O)Nc1cscc1C)C(=O)O | 1 | 2 | 0 | 5 | 1.1*
COc1ccc(-n2cc(CNCCCn3ccnc3)c(-c3cccc(F)c3)n2)cc1 | 5.4* | -2 | 0 | -1 | -2
CC(=O)Nc1nc2cc3c(cc2s1)OCO3 | 2 | 13* | 3 | 4 | -1
C[C@H]1[C@@H](NC(=O)Cc2ccsc2)CC[C@@]23CCCN2C(=O)CCC[C@@H]13 | · | 0 | · | 2 | 2.6*
CCOc1ccc(/C=C/C(=O)N2CCOCC2)cc1OC | 0 | -1 | 0 | 0 | -1
Cc1ccc(NC(=O)c2cncc(Br)c2)cc1S(=O)(=O)N(C)C | 1 | 7 | 3 | 1 | 1.4*
Oc1ccc(/C=N/Nc2ncnc3nc[nH]c23)cc1 | 3 | 7 | 0 | 0 | 0
FC(F)(F)c1ccc(Oc2ccccc2Cl)nc1 | 1 | 2 | 0 | 0 | -2
CC1(C)C2CC[C@]3(C)C(CC=C4[C@@H]5C[C@@](C)(CO)[C@@H](O)C[C@]56C[C@@H](OC6=O)[C@]43C)[C@@]2(C)CC[C@@H]1O (stereo partly specified) | 5.5* | 1 | 0 | -1 | -2
CNS(=O)(=O)c1ccc(NC(=S)Nc2ccc3c(c2)OCO3)cc1 | 0 | 11* | 0 | 2 | -1
CCn1nnc(NC(=O)c2ccccc2Br)n1 | 2 | 6 | 1 | 5 | 1.0*
O=C(Nc1ccc(Nc2ccccc2)cc1)c1ccc(Cl)cc1Cl | · | 2 | -1 | -1 | -1
Cc1cc(O)cc(=O)n1-c1cccc(Br)c1 | · | -3 | 0 | 0 | -1
CCSc1nnc(NC(=O)c2cc(C)nc3ccccc23)s1 | 0 | 0 | -1 | 0 | -1
Cc1c(N=C2C=CC(=O)c3ccccc32)c(=O)n(-c2ccccc2)n1C | 2 | 4 | 0 | 5 | 1.4*
O=C(OCc1nc2ccccc2s1)c1cc2ccccc2oc1=O | · | 4 | 1 | 6.2* | 0.9*
CCCCCC(=O)NC1CCCCN(Cc2ccc(C)cc2)C1=O (stereo unspecified) | · | 1 | -1 | -2 | -1
SMILES | DAX1 inh-1 | hgDAF12 agonist | DAX1 inh-2 | hcDAF-12 act | ssDAF-12 act
Cc1ccc(/C=N/n2c(C)nc3ccccc3c2=O)o1 | 4.5* | 2 | 0 | 1 | -1
O=[N+]([O-])c1ccccc1S(=O)(=O)N1CCC(c2cn3ccccc3n2)CC1 | · | 1 | -1 | -1 | -2
Cc1cc(C)cc(OC(C)CCN2CCC(C(O)(c3ccccc3)c3ccccc3)CC2)c1 (stereo unspecified) | · | 3 | 0 | 1 | -1
O=C(CN1C(=O)c2cccc3cccc1c23)Nc1ccc2c(c1)OCO2 | 4.4* | 3 | -1 | -1 | -2
O=C(Nc1cc(Oc2ccc(Cl)cc2)cc([N+](=O)[O-])c1)c1ccco1 | -1 | -2 | 0 | 5.6* | -1
CC(C)c1ccc(/C=N/NC(=O)C2CCCC2)cc1 | 0 | 8 | 4 | 6.0* | 0
CCSc1nnc(NC(=O)/C=C/c2ccco2)s1 | 3 | 9 | 0 | 6.0* | -2
C=CCN1C(=O)[C@@H](CC(=O)N2CCCCC2)[C@]2(C(=O)OCC)CCCCC/C=C/12 | · | 1 | 0 | -1 | -1
O=C(c1cc(-c2ccc(F)cc2)on1)N1CCCC1 | 1 | 13* | 3 | 4 | -1
COc1ccc(NC(=O)CN(C)C(=O)CNC(=O)c2ccc3ccccc3c2)cc1 | 4.2* | 9 | 3 | 3 | 1
O=C(c1ccco1)[C@@H]1[C@@H]2C(=O)N(c3ccc(Br)cc3)C(=O)[C@@H]2C2c3ccccc3C=CN21 (stereo partly specified) | 1 | 1 | 0 | 3 | 1.2*
Cn1c(=O)c2c(nc(SCCN3CCOCC3)n2C)n(C)c1=O | -1 | 2 | 0 | -3 | -2
COc1cc2c(cc1NC(=O)CSc1nnc(-c3ccccc3C)n1Cc1ccco1)oc1ccccc12 | · | 3 | -2 | 0 | -1
CCOC(=O)c1c(C)c(C(=O)Nc2ccc3c(c2)OCO3)c(C)n1C | 0 | 3 | 0 | 0 | -1
O=C(Nc1ccc(-c2nc3ccccc3s2)c(O)c1)C1=COCCO1 | 4.9* | 10 | 3 | 5 | 1
Cc1cccc(NC(=S)NNc2cccc(Cl)c2)c1 | -1 | 1 | 0 | 3 | 1.0*
CC(=O)Nc1ccc(NC(=S)NC(=O)C2CC2)cc1 | 0 | 1 | 2 | 2 | 0
c1ccc(N2CCN(c3nc4cc5c(cc4s3)OCO5)CC2)cc1 | 0 | 6 | 0 | 0 | 0
COc1ccc(OC)c(-c2cc(C(=O)NCCCn3ccnc3)no2)c1 | -1 | -1 | -1 | -1 | -2

Screens deposited in PubChem by The Scripps Research Institute Molecular Screening Center.
